# Laboratory results: the supplement of paper PMC10849652
# About 8,800 targets were measured; listed, in parts, are those with a hit and a random draw of the rest. About 0.5% of all pairs of compound and target were hits. Unmarked numbers belong to inactive results.
# Assays:
# Assay in all cases: log2 fold change, soluble protein after heating vs DMSO (PISA); higher = thermal stabilisation; K562 lysate, 10 uM; active = over 0.2 and 3.5 SD of the protein, either way, in both replicates (recomputed)
# erlotinib = compound: C#Cc1cccc(Nc2ncnc3cc(OCCOC)c(OCCOC)cc23)c1 [erlotinib]
# Method in brief: (§1)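 Thermal stability, expressed as log-two fold change relative to solvent controls, is given from duplicates. Crude K562 extract in PBS pH 7.4 with 1 mM MgCl2, at 1 mg/mL protein, was treated with 10 μM compound for 30 min and heated in aliquots for 3 min across 48°C-58°C. After pooling, adjustment to 0.5% NP-40 at 4°C and centrifugation at 21,000xg for 90 min, supernatant protein was measured by TMTpro 16plex LC-MS/MS with channel sums equalised.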
# [1] = compound: C/C(=N\NC(=O)C1=CC(=CC=C1)S(=O)(=O)N2CCOCC2)/C3=C(C=CC(=C3)Cl)O
# Method in brief: as §1
# [2] = compound: C1=CC(=CC=C1C2=NC3=C(N2)C=C(C=C3)C(=O)N)OC4=CC=C(C=C4)Cl
# Method in brief: as §1
# [3] = compound: C1=CC2=C(C=CC(=C2)/C=C\3/C(=O)NC(=NCC4=CC=CS4)S3)N=C1
# Method in brief: as §1
# [4] = compound: C1=CC2=NC=CN=C2C=C1/C=C/3\C(=O)NC(=O)S3
# Method in brief: as §1
# [5] = compound: C1=CC=C(C=C1)C2=NC(=C(N2)C3=CC=NC=C3)C4=CC(=C(C=C4)Cl)O
# Method in brief: as §1
# [6] = compound: C1=CC=C2C(=C1)C3=NNC4=CC=CC(=C43)C2=O
# Method in brief: as §1
# [7] = compound: C1CCN(C1)C(=O)NC2=CC=CC(=C2)NC3=NC=C(C(=N3)NCCC4=CN=CN4)Br
# Method in brief: as §1
# [8] = compound: C1CN(CCC1(CC2=CC=C(C=C2)Cl)N)C3=NC=NC4=C3C=CN4
# Method in brief: as §1
# IRAK-1-4 Inhibitor I = compound: C1COCCN1CCN2C3=CC=CC=C3N=C2NC(=O)C4=CC(=CC=C4)[N+](=O)[O-] [IRAK-1-4 Inhibitor I]
# Method in brief: as §1
# ibrutinib = compound: C=CC(=O)N1CCC[C@@H](n2nc(-c3ccc(Oc4ccccc4)cc3)c3c(N)ncnc32)C1 [ibrutinib]
# Method in brief: as §1
# [9] = compound: CC(=O)c1cnc2ccc(-c3cc(Cl)c(O)c(Cl)c3)nc2c1N[C@H]1CC[C@H](CN(C)C)CC1
# Method in brief: as §1
# ralimetinib = compound: CC(C)(C)Cn1c(N)nc2ccc(-c3[nH]c(C(C)(C)C)nc3-c3ccc(F)cc3)nc21 [ralimetinib]
# Method in brief: as §1
# [10] = compound: CC(C)(O)CC(=O)NCCn1ccc2ncnc(Nc3ccc(Oc4cccc(C(F)(F)F)c4)c(Cl)c3)c21
# Method in brief: as §1
# [11] = compound: CC(C)C1=C2N=C(C=C(N2N=C1)NCC3=CC=CC=C3)NCCCCCCN
# Method in brief: as §1
# [12] = compound: CC1=C(C(CC(=O)N1)C2=CC=C(C=C2)C(F)(F)F)C(=O)NC3=C(C=C4C(=C3)C=NN4)F
# Method in brief: as §1
# [13] = compound: CC1=C(C2=C(C=C1)C(=O)C3=CC=CC=C3N2CCCN)C
# Method in brief: as §1
# [14] = compound: CC1=C(C=C(C=C1)NC(=O)C2=CC(=CC=C2)C(C)(C)C#N)NC3=CC4=C(C=C3)N=CN(C4=O)C
# Method in brief: as §1
# [15] = compound: CC1=C(C=C(C=C1)NC(=O)C2=CC(=CC=C2)N(C)C)NC(=O)C3=CC=C(C=C3)O
# Method in brief: as §1
# [16] = compound: CC1=CC=C(C=C1)SC2=C3C=C(SC3=CN=C2)C(=O)N
# Method in brief: as §1
# UniProt Q96KP4, sequence (Q96KP4 whole entry, looked up): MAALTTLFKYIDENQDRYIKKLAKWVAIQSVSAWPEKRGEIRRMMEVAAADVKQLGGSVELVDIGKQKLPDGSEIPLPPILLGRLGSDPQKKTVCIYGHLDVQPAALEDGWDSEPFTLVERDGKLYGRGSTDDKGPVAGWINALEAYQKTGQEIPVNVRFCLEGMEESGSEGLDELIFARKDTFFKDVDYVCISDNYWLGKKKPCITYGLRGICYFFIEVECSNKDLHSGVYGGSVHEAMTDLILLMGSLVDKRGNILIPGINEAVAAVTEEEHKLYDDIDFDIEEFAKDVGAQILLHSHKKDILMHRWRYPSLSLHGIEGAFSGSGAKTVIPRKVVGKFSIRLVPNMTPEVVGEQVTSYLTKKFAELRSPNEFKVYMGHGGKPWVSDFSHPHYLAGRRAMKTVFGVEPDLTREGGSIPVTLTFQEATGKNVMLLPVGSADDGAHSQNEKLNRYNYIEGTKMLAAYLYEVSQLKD
# UniProt P31146, sequence (P31146 whole entry, looked up): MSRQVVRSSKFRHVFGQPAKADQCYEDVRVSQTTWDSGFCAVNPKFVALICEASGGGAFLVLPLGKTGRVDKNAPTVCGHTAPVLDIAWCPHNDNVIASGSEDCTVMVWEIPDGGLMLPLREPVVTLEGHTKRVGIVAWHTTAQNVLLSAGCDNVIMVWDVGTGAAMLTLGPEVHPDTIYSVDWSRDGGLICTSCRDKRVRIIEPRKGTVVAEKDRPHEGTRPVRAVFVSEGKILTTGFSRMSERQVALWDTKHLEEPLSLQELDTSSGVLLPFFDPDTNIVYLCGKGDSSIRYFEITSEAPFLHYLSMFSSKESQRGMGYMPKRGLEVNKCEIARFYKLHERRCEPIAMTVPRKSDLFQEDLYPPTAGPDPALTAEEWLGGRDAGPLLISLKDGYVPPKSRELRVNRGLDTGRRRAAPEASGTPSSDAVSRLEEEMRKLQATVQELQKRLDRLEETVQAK
# UniProt Q96LJ7, sequence (Q96LJ7 whole entry, looked up): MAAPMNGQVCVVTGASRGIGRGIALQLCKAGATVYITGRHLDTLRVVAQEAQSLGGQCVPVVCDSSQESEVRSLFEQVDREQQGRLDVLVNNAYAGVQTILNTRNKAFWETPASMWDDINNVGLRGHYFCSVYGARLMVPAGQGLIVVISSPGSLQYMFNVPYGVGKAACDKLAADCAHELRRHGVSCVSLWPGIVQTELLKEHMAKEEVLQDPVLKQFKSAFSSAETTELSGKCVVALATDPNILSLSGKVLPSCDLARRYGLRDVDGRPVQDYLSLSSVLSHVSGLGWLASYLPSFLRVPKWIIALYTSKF
# UniProt Q5RI15, sequence (Q5RI15 whole entry, looked up): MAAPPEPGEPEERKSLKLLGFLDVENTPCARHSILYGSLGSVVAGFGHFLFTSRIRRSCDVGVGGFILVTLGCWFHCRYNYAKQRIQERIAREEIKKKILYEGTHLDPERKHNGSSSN
# UniProt P14868, sequence (P14868 whole entry, looked up): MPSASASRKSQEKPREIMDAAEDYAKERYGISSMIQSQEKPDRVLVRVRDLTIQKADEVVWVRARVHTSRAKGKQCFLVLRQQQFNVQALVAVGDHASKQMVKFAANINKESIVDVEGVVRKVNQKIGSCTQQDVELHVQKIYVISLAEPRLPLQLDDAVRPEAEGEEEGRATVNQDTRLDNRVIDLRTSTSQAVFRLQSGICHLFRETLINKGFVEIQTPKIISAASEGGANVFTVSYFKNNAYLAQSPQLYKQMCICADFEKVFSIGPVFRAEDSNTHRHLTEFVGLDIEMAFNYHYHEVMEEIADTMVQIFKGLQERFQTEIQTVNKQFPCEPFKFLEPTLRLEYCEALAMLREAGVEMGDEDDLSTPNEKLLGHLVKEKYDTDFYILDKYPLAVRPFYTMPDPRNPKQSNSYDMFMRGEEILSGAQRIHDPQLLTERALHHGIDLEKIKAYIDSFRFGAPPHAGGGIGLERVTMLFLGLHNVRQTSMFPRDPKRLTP
# UniProt Q8NF50, sequence (Q8NF50 whole entry, looked up): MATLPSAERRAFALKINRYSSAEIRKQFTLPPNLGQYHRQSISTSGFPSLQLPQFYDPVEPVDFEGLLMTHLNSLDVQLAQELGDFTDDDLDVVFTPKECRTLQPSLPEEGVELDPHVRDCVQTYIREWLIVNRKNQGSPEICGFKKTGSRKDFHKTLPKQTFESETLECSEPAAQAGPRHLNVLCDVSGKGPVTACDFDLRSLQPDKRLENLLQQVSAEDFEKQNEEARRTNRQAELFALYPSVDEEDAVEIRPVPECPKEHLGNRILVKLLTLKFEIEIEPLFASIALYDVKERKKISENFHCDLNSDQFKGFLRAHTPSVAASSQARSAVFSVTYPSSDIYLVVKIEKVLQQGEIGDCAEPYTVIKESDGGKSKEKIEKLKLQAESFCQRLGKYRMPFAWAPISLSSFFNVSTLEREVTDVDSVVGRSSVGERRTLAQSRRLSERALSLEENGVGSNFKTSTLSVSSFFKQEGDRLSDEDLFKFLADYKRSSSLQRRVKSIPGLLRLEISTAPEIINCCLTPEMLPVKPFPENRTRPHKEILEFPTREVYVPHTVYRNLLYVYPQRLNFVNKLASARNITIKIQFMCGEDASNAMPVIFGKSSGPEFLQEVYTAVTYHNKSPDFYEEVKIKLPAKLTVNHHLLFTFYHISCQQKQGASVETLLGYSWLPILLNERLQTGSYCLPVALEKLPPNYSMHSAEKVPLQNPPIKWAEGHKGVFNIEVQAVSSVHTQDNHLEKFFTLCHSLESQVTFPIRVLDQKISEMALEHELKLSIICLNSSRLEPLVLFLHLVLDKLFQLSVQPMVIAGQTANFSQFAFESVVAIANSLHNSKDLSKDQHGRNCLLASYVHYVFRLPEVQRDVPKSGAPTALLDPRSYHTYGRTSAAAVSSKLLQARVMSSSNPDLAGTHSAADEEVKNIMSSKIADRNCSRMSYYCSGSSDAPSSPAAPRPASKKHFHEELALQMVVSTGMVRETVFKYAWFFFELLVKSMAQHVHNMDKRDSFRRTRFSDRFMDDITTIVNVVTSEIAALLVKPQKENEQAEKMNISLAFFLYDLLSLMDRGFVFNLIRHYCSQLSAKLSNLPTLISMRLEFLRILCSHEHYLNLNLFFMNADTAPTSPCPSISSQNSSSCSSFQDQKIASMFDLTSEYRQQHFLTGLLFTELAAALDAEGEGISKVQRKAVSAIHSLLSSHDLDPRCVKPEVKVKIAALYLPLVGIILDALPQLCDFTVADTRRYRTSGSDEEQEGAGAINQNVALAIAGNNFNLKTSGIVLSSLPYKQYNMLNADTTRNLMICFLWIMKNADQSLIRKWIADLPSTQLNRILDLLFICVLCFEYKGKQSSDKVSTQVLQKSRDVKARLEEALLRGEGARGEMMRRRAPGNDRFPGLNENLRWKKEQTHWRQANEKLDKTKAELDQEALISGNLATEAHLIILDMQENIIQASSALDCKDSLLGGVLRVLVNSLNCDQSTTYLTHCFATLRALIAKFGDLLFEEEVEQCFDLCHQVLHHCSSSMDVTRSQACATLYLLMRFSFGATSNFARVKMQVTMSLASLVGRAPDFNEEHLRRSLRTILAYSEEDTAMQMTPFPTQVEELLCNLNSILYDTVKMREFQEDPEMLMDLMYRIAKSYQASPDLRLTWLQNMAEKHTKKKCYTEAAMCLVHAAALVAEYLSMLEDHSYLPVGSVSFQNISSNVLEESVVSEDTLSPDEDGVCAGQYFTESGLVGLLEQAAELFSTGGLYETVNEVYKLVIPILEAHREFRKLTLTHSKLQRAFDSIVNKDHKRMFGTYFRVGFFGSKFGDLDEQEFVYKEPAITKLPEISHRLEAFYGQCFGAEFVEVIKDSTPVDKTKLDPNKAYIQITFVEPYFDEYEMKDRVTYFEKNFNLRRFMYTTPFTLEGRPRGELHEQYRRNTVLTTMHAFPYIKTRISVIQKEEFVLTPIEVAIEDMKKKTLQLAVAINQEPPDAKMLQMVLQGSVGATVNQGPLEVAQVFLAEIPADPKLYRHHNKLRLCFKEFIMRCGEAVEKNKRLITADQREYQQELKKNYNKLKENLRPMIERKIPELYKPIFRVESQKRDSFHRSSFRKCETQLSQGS
# UniProt P50570, sequence (P50570 whole entry, looked up): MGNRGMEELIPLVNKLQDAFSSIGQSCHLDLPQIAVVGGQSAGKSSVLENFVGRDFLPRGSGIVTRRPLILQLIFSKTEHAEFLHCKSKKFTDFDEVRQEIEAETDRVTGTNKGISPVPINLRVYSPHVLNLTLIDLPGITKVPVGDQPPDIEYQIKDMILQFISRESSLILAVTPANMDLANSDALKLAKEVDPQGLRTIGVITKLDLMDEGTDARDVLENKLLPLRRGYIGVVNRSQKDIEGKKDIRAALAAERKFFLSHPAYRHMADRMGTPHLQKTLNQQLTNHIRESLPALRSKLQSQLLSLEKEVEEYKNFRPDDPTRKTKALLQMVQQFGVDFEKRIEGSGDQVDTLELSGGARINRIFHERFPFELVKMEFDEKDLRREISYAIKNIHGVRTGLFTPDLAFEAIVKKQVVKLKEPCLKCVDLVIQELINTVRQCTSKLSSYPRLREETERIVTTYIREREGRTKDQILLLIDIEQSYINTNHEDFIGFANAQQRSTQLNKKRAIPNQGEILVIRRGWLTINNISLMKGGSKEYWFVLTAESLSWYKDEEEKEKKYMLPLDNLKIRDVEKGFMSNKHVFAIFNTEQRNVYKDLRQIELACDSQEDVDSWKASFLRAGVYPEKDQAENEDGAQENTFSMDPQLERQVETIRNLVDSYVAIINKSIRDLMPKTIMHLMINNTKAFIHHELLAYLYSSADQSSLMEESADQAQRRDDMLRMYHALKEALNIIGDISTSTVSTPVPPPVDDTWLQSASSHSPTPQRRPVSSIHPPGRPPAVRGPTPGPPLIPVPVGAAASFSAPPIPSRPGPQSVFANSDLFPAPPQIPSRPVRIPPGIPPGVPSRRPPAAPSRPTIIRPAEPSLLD
Target,log2 fold change (erlotinib),log2 fold change [1],log2 fold change [2],log2 fold change [3],log2 fold change [4],log2 fold change [5],log2 fold change [6],log2 fold change [7],log2 fold change [8],log2 fold change (IRAK-1-4 Inhibitor I),log2 fold change (ibrutinib),log2 fold change [9],log2 fold change (ralimetinib),log2 fold change [10],log2 fold change [11],log2 fold change [12],log2 fold change [13],log2 fold change [14],log2 fold change [15],log2 fold change [16]
DNM2 (UniProt P50570),0.045,-0.009,0.049,0.013,0.029,0.003,-0.049,-0.022,-0.008,0,0.014,0,0.013,0.013,0.018,0.011,0.024,-0.016,0.006,0.004
CMSS1 (UniProt Q9BQ75),-0.029,0.018,-0.031,0.011,-0.059,-0.004,0.011,-0.011,0.03,-0.035,-0.012,-0.016,-0.002,-0.011,0.047,-0.015,0.027,-0.059,0.019,-0.004
DHRS1 (UniProt Q96LJ7),0.024,0.898 (active),-0.017,-0.008,-0.036,0.654 (active),0.05,-0.052,0.105,-0.051,-0.057,-0.037,0.01,0.089,0.058,0.024,-0.104,0.001,-0.035,-0.001
DOCK8 (UniProt Q8NF50),-0.001,-0.073,-0.016,0.018,0.005,0.017,-0.023,0.04,-0.021,0.014,-0.033,-0.012,0.03,0.047,0.003,-0.005,0.022,0.004,0.057,-0.011
DLD (UniProt P09622),0.014,0,0.022,-0.01,0.025,0.004,0.007,0.008,0.006,0.026,0.003,0.003,-0.006,-0.016,-0.013,-0.03,-0.006,0.049,-0.007,0.004
CYP24A1 (UniProt Q07973),0.015,0.058,0.148,-0.09,-0.083,-0.008,-0.135,-0.05,-0.011,0.07,0.01,-0.036,-0.03,-0.159,0.019,-0.05,-0.051,0.183,0.007,-0.067
CNST (UniProt Q6PJW8),0.044,-0.013,0.05,0.01,-0.004,0.007,-0.054,-0.022,0.036,0.023,0,0.006,0.031,0.022,0.012,0.176,-0.01,-0.035,0.006,-0.002
CORO1A (UniProt P31146),0.077,0.086,-0.032,0.036,-0.022,0.005,0.009,0.155,-0.031,0.021,0.028,-0.031,-0.015,-0.021,0.055,0.018,-0.107,0.025,-0.036,0.012
CNDP2 (UniProt Q96KP4),-0.016,0.004,0.02,-0.038,-0.009,-0.022,0.007,0.039,0.041,0.051,0.013,-0.027,0.024,-0.049,-0.011,-0.005,-0.02,0.023,0,-0.035
CSDE1 isoform 4 (UniProt O75534),-0.025,0.009,-0.035,0.001,-0.023,-0.021,-0.002,0.016,-0.001,-0.017,-0.007,-0.003,0.017,0.03,0.003,-0.013,0.004,-0.022,0.012,0.009
CMPK2 (UniProt Q5EBM0),-0.019,0.07,0.006,-0.035,-0.016,0.004,-0.038,-0.03,0.031,0.024,0.012,0.045,-0.012,0.012,0.026,0.014,0.027,0.009,-0.018,-0.01
CHEK1 (UniProt O14757),-0.048,-0.057,0,0.27 (active),0.008,0.023,0.06,-0.108,0.02,-0.011,0.019,0.104,0.032,-0.004,-0.003,0.004,0.011,0.026,-0.005,-0.024
CTPS2 (UniProt Q9NRF8),-0.009,-0.008,-0.016,-0.01,0.01,-0.008,0,-0.021,-0.015,-0.006,0.021,0.006,0.017,-0.026,-0.011,0.008,-0.004,0.009,0.005,-0.009
CKM (UniProt P06732),0.034,-0.167,0.003,0.023,0.058,-0.024,0,-0.017,0.038,0.044,-0.002,0.056,0.046,-0.076,0.002,-0.001,-0.029,0.044,0.005,-0.02
DARS (UniProt P14868),0.006,0.037,-0.039,0.027,0.019,-0.004,-0.04,-0.012,-0.024,-0.041,0.009,0.021,0.049,0.04,0.001,-0.003,0.027,-0.019,0.026,0.053
COX20 isoform 2 (UniProt Q5RI15),0.022,0.004,-0.018,-0.001,-0.129,0.016,-0.036,-0.09,0.034,0.048,0.28,0.017,0.084,0.032,-0.003,-0.007,-0.04,0.003,0.001,-0.023
